# Assay results as given in PubChem BioAssay (EPA / NIEHS).
# Results filed as inconclusive are left out. Activity calls are given as the source filed them. How the source made its calls, unless noted: active means hit-call score of the fitted dose curve at least 0.9, where 1 is the maximum; inconclusive means response in the unintended direction; inactive means score below 0.9.
# Columns and labels:
# [1] = TOX21_PR_LUC_Followup_Antagonist_viability: Viability Assessment in the Tox21 HEK293 Progesterone Receptor (PR) Antagonism Luciferase Follow-Up Assay (AID 2283940)
# In short: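 HEK293-PR-A-luc, 3,000 cells/well; 5 h at 37C/0% CO2; compound pin transfer; 16 h incubation; CellTiter-Glo ATP luminescence, signal loss = cytotoxicity.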
# [2] = TOX21_PR_LUC_Followup_Agonist_viability: Viability Assessment in the Tox21 HEK293 Progesterone Receptor (PR) Agonism Luciferase Follow-Up Assay (AID 2283941);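 further: loss of signal means cytotoxicity so actives lower viability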
# In short: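 Multiplexed viability endpoint of the PR agonist luciferase follow-up: HEK293-PR-A-luc cells treated 16 h at 37C, with viability scored as decrease in CellTiter-Glo ATP signal.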
# [3] = molecular target: Thyroid hormone receptor alpha (Rattus norvegicus) + Thyroid hormone receptor beta (Rattus norvegicus) (UniProt P18113+P63059); assay: TOX21_TR_LUC_GH3_Antagonist_Followup: Tox21 GH3 Thyroid Hormone Receptor Antagonism Luciferase Follow-Up Assay (AID 2283942)
# In short: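 Luminescence read-out (ONE-Glo, 30 min at room temperature) in GH3 reporter cells challenged with 1.0 nM T3 final. Compounds ran at 92 uM to 5nM over 15 concentrations for 24 h; DMSO served as negative control and baseline.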
# THRA (gene 7067) [4] = molecular target: THRA (gene 7067) (UniProt P10827); assay: TOX21_TRA_COA_Antagonist_Followup_ratio: Tox21 Thyroid Hormone Receptor alpha Antagonism through Coactivator Recruitment Follow-Up Assay, Ratio (AID 2283953)
# THRA (gene 7067), sequence (P10827 whole entry, looked up, the tested form may be a part): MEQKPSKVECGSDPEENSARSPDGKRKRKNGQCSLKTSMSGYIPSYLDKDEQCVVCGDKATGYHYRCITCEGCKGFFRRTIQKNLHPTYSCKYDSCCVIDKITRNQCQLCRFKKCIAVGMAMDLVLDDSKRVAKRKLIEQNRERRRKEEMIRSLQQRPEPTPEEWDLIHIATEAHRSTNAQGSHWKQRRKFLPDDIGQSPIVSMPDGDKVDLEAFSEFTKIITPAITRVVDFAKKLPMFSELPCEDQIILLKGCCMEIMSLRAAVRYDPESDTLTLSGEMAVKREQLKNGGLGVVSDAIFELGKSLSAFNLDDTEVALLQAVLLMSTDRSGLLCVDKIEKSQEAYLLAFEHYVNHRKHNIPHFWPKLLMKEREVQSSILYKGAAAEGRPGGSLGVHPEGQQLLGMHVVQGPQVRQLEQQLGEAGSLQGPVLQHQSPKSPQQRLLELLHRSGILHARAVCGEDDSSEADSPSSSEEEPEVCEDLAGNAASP
# In short: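 GST-TRα LBD 2.5 nM, BSA 0.10%, + cpd; then FITC-SRC-2 peptide 200 nM + Tb-anti-GST Ab 2 nM. TR-FRET ratio 520/495 nm. Norm: DMSO = 0%, T3 = 100%.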
# THRB (gene 7068) [5] = molecular target: THRB (gene 7068) (UniProt P10828); assay: TOX21_TRB_BLA_Antagonist_Followup_ratio: Tox21 Thyroid Hormone Receptor beta Antagonism Beta-lactamase (BLA) Follow-Up Assay, Ratio (AID 2283958)
# THRB (gene 7068), sequence (P10828 whole entry, looked up, the tested form may be a part): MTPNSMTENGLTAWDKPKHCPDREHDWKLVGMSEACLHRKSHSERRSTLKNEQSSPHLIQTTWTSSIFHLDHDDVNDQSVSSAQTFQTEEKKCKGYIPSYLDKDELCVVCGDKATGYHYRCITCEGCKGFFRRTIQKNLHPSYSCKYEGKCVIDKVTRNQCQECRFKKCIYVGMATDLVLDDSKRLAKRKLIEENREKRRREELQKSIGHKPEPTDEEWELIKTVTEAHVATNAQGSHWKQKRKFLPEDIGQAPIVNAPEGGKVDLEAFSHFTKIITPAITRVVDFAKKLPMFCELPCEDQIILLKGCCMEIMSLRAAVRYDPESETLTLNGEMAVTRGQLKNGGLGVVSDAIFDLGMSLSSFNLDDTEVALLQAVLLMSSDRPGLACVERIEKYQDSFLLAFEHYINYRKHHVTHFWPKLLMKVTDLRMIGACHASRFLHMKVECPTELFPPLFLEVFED
# In short: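 Cells were plated and allowed to attach for 5 h, then dosed with compounds in DMSO at 11 concentrations for 18 h at 37C. Beta-lactamase reporter activity was measured via CCF4-AM FRET as the 460:530 nm ratio.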
# THRB (gene 7068) [6] = molecular target: THRB (gene 7068) (UniProt P10828); assay: TOX21_TRB_COA_Antagonist_Followup_ratio: Tox21 Thyroid Hormone Receptor beta Antagonism through Coactivator Recruitment Follow-Up Assay, Ratio (AID 2283967)
# In short: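 GST-TRb LBD 5.0 nM + 0.10% BSA, compound added; fluorescein-SRC-2 peptide 200 nM, Tb-anti-GST Ab 2 nM. TR-FRET, ex 340 / em 520:495 ratio. Norm: DMSO 0%, T3 100%.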
# THRA (gene 7067) [7] = molecular target: THRA (gene 7067) (UniProt P10827); assay: TOX21_TRA_COA_Agonist_Followup_ratio: Tox21 Thyroid Hormone Receptor alpha Agonism through Coactivator Recruitment Follow-Up Assay, Ratio (AID 2283948; active means hit-call score of the fitted dose curve at least 0.9, where 1 is the maximum; inactive means score below 0.9)
# In short: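 GST-TRa LBD 2.5 nM + 0.10% BSA + cpd; add fluorescein-SRC-2 200 nM, Tb-anti-GST 2 nM. TR-FRET ex 340, em 520/495 ratio. Norm: DMSO 0%, T3 100%; gain-of-signal fit.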
# [8] = TOX21_TRB_BLA_Agonist_Followup_viability: Viability Assessment in the Tox21 Thyroid Hormone Receptor beta Agonism Beta-lactamase (BLA) Follow-Up Assay (AID 2283956)
# In short: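 Viability was read as CellTiter-Glo luminescence in the same wells as the TRb-bla agonist read-out. HEK293T GAL4-TRb LBD cells were treated for 18 h (37C, 5% CO2) at 11 concentrations in triplicate. Fits were bidirectional versus DMSO baseline.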
# THRB (gene 7068) [9] = molecular target: THRB (gene 7068) (UniProt P10828); assay: TOX21_TRB_COA_Agonist_Followup_ratio: Tox21 Thyroid Hormone Receptor beta Agonism through Coactivator Recruitment Follow-Up Assay, Ratio (AID 2283963; active means hit-call score of the fitted dose curve at least 0.9, where 1 is the maximum; inactive means score below 0.9)
# In short: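 First, the GST-fused TRβ ligand-binding domain (5.0 nM) was incubated with test compound in 0.10% BSA. Next, fluorescein-tagged SRC-2 peptide (200 nM) and terbium anti-GST antibody (2 nM) were added. Finally, TR-FRET emission ratios were normalized against DMSO and T3 controls.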
# [10] = TOX21_TRB_BLA_Antagonist_Followup_viability: Viability Assessment in the Tox21 Thyroid Hormone Receptor beta Antagonism Beta-lactamase (BLA) Follow-Up Assay (AID 2283961)
# In short: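 Viability read as CellTiter-Glo ATP luminescence (loss of signal = cytotoxicity) in the same plates as the TRβ-bla readout. TRβ-LBD/GAL4 UAS-bla HEK293T cells were exposed to compounds, 11 concentrations in triplicate, for 18 h at 37C/5% CO2.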
compound,measurement,setting,value
CCC(=O)O[C@H]1CC[C@H]2[C@@H]3CCC4=CC(=O)CC[C@]4(C)[C@H]3CC[C@]12C,outcome,[1],inactive
same,outcome,[2],inactive
CCCCCCCCCc1ccc(O)cc1,outcome,[1],inactive
CC(C)(O)C(=O)Nc1ccc([N+](=O)[O-])c(C(F)(F)F)c1,outcome,[1],inactive
same,outcome,[2],inactive
C[C@]12CCC(=O)C=C1CC[C@@H]1[C@@H]2CC[C@@]2(C)[C@H]1CC[C@]2(C)O,outcome,[3],inactive
same,outcome,THRA (gene 7067) [4],inactive
same,outcome,THRB (gene 7068) [5],inactive
same,outcome,THRB (gene 7068) [6],inactive
C[C@]12CCC(=O)C=C1CC[C@@H]1[C@@H]2CC[C@]2(C)C(=O)CC[C@@H]12,outcome,[1],inactive
same,outcome,[2],inactive
ClC1=C(Cl)[C@]2(Cl)[C@@H]3[C@@H]4C[C@@H]([C@H]5O[C@@H]45)[C@@H]3[C@@]1(Cl)C2(Cl)Cl,outcome,[1],inactive
ClC(Cl)=C(c1ccc(Cl)cc1)c1ccc(Cl)cc1,outcome,[1],inactive
same,outcome,[2],inactive
N#Cc1ccc(N(CC(N)=O)CC(F)(F)F)cc1C(F)(F)F,outcome,[1],inactive
same,outcome,[2],inactive
Clc1ccc(C(c2ccccc2Cl)C(Cl)(Cl)Cl)cc1 (stereo unspecified),outcome,[1],inactive
same,AC50,[2],76 µM (active)
Cc1cc(O)ccc1Cl,outcome,THRA (gene 7067) [7],inactive
same,outcome,[8],inactive
same,outcome,THRB (gene 7068) [9],inactive
CO/C=C(/C(=O)OC)c1ccccc1COc1cccc(C(F)(F)F)n1,AC50,[3],2.06 µM (active)
same,outcome,THRA (gene 7067) [4],inactive
same,outcome,THRB (gene 7068) [5],inactive
same,outcome,[10],inactive
same,outcome,THRB (gene 7068) [6],inactive
CC(C)(c1ccccc1)c1ccc(O)cc1,outcome,[1],inactive
same,outcome,[2],inactive
COc1ccc(O)c(C(C)(C)C)c1,outcome,[1],inactive
same,outcome,[2],inactive
Oc1ccc(C(c2ccc(O)cc2)(C(F)(F)F)C(F)(F)F)cc1,outcome,[2],inactive
